# Screens from PubChem.
# Rows were chosen to be rich in hits. Some 19% of all compounds tested hit in one or more screens of this group.
# DT40 TDP1 CPT: DT40-hTDP1 cell growth loss with CPT; chicken DT40 Tdp1-/-;hTDP1 cells + 20 nM CPT, ATP luminescence, 48 h; Potency, µM (titrated, usually from 46.2 µM), actives largely listed as inhibitors; 12% of 420,000 active; further: nearly all actives have a fitted effect of over 55% in size
#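 Chicken DT40 Tdp1-/- cells stably complemented with human TDP1 were seeded at 400 cells/well in medium containing 20 nM camptothecin, exposed to pin-transferred compounds, and grown at 37 °C for at least 48 hr. Viability was read as ATP luminescence.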
# TDP1 block: inhibitors of human tyrosyl-DNA phosphodiesterase TDP1 | 0.28% of 350,000 active | Potency, µM (doses to about 130 µM), actives largely listed as inhibitors | Q9NUW8 | recombinant TDP1, AlphaScreen DNA substrate cleavage; further: nearly all actives have a fitted effect of over 40% in size
# Target sequence (Q9NUW8 whole entry, looked up): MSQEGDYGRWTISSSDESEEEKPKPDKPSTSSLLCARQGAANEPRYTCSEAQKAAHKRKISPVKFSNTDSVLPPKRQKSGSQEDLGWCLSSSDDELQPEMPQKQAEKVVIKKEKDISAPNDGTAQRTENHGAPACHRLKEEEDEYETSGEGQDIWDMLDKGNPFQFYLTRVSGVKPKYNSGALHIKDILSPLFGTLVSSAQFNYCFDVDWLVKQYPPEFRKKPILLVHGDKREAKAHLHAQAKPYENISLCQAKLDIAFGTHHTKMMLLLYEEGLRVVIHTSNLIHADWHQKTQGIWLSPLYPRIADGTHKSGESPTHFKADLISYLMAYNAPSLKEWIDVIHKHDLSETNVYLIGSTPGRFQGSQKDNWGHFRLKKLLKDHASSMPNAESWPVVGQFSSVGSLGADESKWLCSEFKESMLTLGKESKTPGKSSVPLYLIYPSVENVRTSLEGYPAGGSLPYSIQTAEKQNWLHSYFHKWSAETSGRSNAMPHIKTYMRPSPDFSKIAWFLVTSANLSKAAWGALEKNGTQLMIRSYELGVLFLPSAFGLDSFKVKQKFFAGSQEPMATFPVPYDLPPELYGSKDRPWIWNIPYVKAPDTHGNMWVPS
#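 Steps: enzyme plus compound, 15 min RT; add biotin/phosphotyrosine-FITC oligonucleotide (15 nM final), react 5 min; add donor/acceptor beads (10 ug/ml final), 10 min; read AlphaScreen. Tdp1 at 1 nM final.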
# HepG2 viability: HepG2 cytotoxicity, counter-screen for TGF-b inhibitors; 0.76% of 410,000 active; HepG2 CAGA-GFP viability, ATP luminescence, 18 h; Potency, µM (doses to about 46.1 µM), actives largely listed as cytotoxic
#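 CellTiter-Glo luminescence gave cytotoxicity after 18 hours at 37 degrees C. The cells were HepG2 CAGA-GFP in 1% FBS DMEM, stimulated with 500 pg/mL TGF-beta after compound addition. %Activity was normalised to no-cell wells (complete cell-killing) and DMSO (no toxicity), and curves were fitted and classified.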
# DT40 TDP1 no CPT: qHTS for Inhibitors of human tyrosyl-DNA phosphodiesterase 1 (TDP1): qHTS in cells in absence of CPT; DT40 Tdp1-/- hTDP1 cells, no CPT, ATP luminescence, 48 h; Potency, µM (titrated, usually from 46.2 µM), hits mostly inhibitors; 15% of 420,000 active; AID 686978, 2013; further: nearly all actives have a fitted effect of over 55% in size
#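 Seeded 400 DT40-hTDP1 cells/well (vehicle DMSO, no 20 nM CPT); pinned compounds; ≥48 hr at 37 °C; CellTiter-Glo luminescence as viability measure.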
# IL-1B inflam inh: inflammasome signaling inhibition, IL-1 beta readout. THP-1 LPS/ATP IL-1B secretion, AlphaLISA, 16 h; active compounds read low. activity change, % at 57.5 µM. 4.7% of 360,000 active; in the data active means activity change below about -50%; inconclusive means mostly about -30% to -49%
#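 Secreted IL-1B measured by AlphaLISA bead assay after 16 h compound exposure of THP-1 cells; compounds (final up to 57.5 uM) added 1 h before LPS (250 ng/mL) and ATP (1.25 mM) stimulation; lower signal means less secretion.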
# TGFb SMAD3 inh: inhibitors of TGF-b signaling; AID 588855; HepG2 CAGA-GFP TGF-b/SMAD3 reporter, GFP fluorescence, 18 h; TGF-beta stimulated, 500 pg/mL final; Potency, µM (doses to about 46.1 µM), usual class: inhibitors; 1.2% of 410,000 active; further: nearly all actives have a fitted effect of over 65% in size
#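 Inhibition was scored as loss of TGF-beta-induced (500 pg/mL final, 18 hours, 37 degrees C) GFP in HEPG2 cells carrying a CAGA-GFP reporter, in DMEM with 1% FBS. Well GFP was summed per cell; Activity was normalised to unstimulated and stimulated DMSO wells, then concentration-response fitting.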
# Numbers stand for hits; 0 = inactive; ? = inconclusive; - = no result shown; [ ] = remark or other dose. Unless noted, the call rests on the fitted dose curve; in most records, active means well fitted curve in the direction sought with a large enough effect; inconclusive means small, poorly fitted or top-dose-only effect, or another doubt; inactive means no such curve, though single readings can be large; an effect the other way counts as inactive or inconclusive.
SMILES,DT40 TDP1 CPT,TDP1 block,HepG2 viability,DT40 TDP1 no CPT,IL-1B inflam inh,TGFb SMAD3 inh
CCc1ccccc1N1CC(c2nc3ccccc3n2Cc2cccc(C)c2)CC1=O (stereo not drawn),10µM,0,0,13µM,-,6.3µM
COc1ccc(-c2cnc(C)o2)cc1S(=O)(=O)Nc1ccc(C)c(N(C)C)c1,0,0,0,0,-,0
COc1ccc(-c2noc(CCC(=O)N3CCN(c4cccc(OC)c4)CC3)n2)cc1,?,0,0,16µM,0,0
Cc1ccc(Cc2c(-c3ccc(Br)cc3)nc3ccc(Br)cn23)cc1,18µM,-,0,?,0,0
COc1ccc(CCNC(=O)C(=O)NCC2OCCN2S(=O)(=O)c2cc(F)ccc2F)cc1 (stereo not drawn),?,-,0,?,0,0
CC1(C(=O)NS(=O)(=O)C2CC2)CCN(C(=O)c2c(F)cccc2F)C1 (stereo not drawn),0,-,0,0,0,0
COc1ccc2[nH]cc(C(=O)CN(C)CCc3ccc(OC)c(OC)c3)c2c1,18µM,0,0,21µM,0,0
O=C1C(=O)N(CCCO)C(c2ccc(Br)cc2)/C1=C(\O)c1ccc(Br)cc1 (stereo not drawn),0,-,0,0,0,0
O=C(CSc1ncccn1)NNC(=O)c1ccccc1,0,-,0,0,0,0
COc1cc(-c2nnc(SCc3cc(=O)oc4cc(C)ccc34)o2)cc(OC)c1OC,?,0,0,29µM,0,0
CNC(=O)C1CCC(Cn2c(=O)c3sccc3n(CC(=O)NCc3ccccc3)c2=O)CC1 (stereo not drawn),?,0,0,?,-,?
Cc1ccc(CNC(=O)c2cc(=O)c3cc(C)ccc3o2)cc1,0,0,0,0,0,0
CCOc1ccc2ncc(S(=O)(=O)c3ccccc3)c(N3CCN(c4ccccc4)CC3)c2c1,15µM,-,0,?,0,0
Cc1ccc(-c2nnc(N3CCN(C(=O)c4ccco4)CC3)c3ccccc23)cc1,21µM,0,0,?,-63,0
CC(C)[C@H](NC(=O)Nc1ccc(Oc2ccccc2)cc1)C(=O)O,11.6µM,0,0,13µM,0,0
CCN1CCN(c2cc(C)c3cc(NC(=S)NCCN(C)C)ccc3n2)CC1,?,-,0,21µM,-52,0
CSCCNC(=O)c1ccc(OC2CCN(S(=O)(=O)N(C)C)CC2)cc1,0,-,0,0,0,0
Cc1cc(=O)oc(C)c1C(=O)N1CCN(c2ccc(F)cc2)CC1,0,0,0,0,0,0
Cc1ccc(C(=O)Nc2ccc(N3CCN(C)CC3)cc2)c(Cl)c1,0,-,0,0,?,0
Cc1ccc(C(=O)/C=C/N(C)C)o1,0,0,0,0,0,0
CC1(c2nnc(-c3ccc(Cl)cc3)o2)CC(c2cccnc2)=NO1 (stereo not drawn),0,-,0,0,0,0
Cc1ccc(NC(=O)c2ncn(CCCN[C@H](C)c3cccc4ccccc34)n2)cc1C,16.4µM,-,0,14.6µM,0,?
Cn1cnc([N+](=O)[O-])c1Oc1ccc2ccccc2c1,8.2µM,0,0,?,-102.8,?
Cc1ccc(NC(=O)C2c3ccccc3-c3ccccc32)cc1,6.51µM,-,0,?,0,0
CCc1cc(-c2cnnn2Cc2ccccc2)ccc1-c1cn(CC(C)C)nn1,?,-,0,10µM,?,?
SMILES,DT40 TDP1 CPT,TDP1 block,HepG2 viability,DT40 TDP1 no CPT,IL-1B inflam inh,TGFb SMAD3 inh
O=C(C1CCCN(S(=O)(=O)c2ccc(F)cc2)C1)N(Cc1cccs1)C1CC1 (stereo not drawn),13µM,0,0,18µM,0,0
CCOC(=O)Nc1cccnc1Sc1ccc(Cl)cc1,0,-,0,0,0,?
O=C(CCSc1nc(-c2ccco2)cc(C(F)(F)F)n1)NCc1cccs1,16µM,0,0,?,0,?
CCCC(=O)NC(=S)N1CCN(c2ccc([N+](=O)[O-])cc2)CC1,0,0,0,0,0,0
O=C(Nc1ccccc1)Nc1n[nH]c2nnc(-c3ccccc3)c(-c3ccccc3)c12,?,-,0,16µM,0,?
Cc1cnc(CNc2cc(-c3cccc(NS(C)(=O)=O)c3)ncn2)cn1,0,-,-,0,-,-
OCc1nc2ccccc2n1CCCOc1ccc(Br)cc1,16µM,0,0,18µM,0,0
COc1cc(NC(=O)CCc2c(C)nc3cc(-c4ccccc4)nn3c2C)cc(OC)c1OC,?,0,0,21µM,-,0
CCOc1ccc(-c2cc3c(=O)n(CC(=O)NCc4ccc(F)cc4)ccn3n2)cc1,0,0,0,0,-,0
O=C(Cn1[nH]c(=O)c2ccccc2c1=O)OCC(=O)c1ccc(Br)cc1,0,0,0,0,0,0
CCC1CN(CCNC(=O)c2cccc3nccnc23)Cc2cc(OC)ccc2O1 (stereo not drawn),0[9.04 µM],-,-,?,-,-
Cn1nnnc1SCC1=C(C(=O)O)N2C(=O)C(NC(=O)C(O)c3ccccc3)C2SC1 (stereo not drawn),0,?,-,0,-,-
CCC(=O)N(C1=C(NC(C)C)C(=O)c2ccccc2C1=O)C(C)C,21µM,-,0,9.2µM,0,?
COc1cc2ccccc2cc1C(=O)N1CCN(c2nc3c(C)cc(C)cc3s2)CC1,?,0,0,18µM,-,?
CCCc1n[nH]c(=O)c2c1nnn2Cc1ccccc1,0,-,0,0,0,0
Cc1ccc2c(c1)-c1nc(-c3ccccc3)cc(-c3ccccc3)c1CO2,0,0,0,?,-,0
O=C(Oc1ccccc1C(=S)N1CCOCC1)c1cccc([N+](=O)[O-])c1,0,-,0,0,0,0
CCOCCCNC(=O)C(c1ccc(C)cc1)N(Cc1cccs1)C(=O)c1ccc(NC(C)=O)cc1 (stereo not drawn),21µM,0,0,18µM,-,0
COc1ccc(OC)c(NC(=O)CCc2c(C)nn(-c3ccc(N4CCCC4)nn3)c2C)c1,21µM,0,0,15µM,-,?
Cc1nc2ccccc2c2oc(C(=O)Nc3ccc(C(C)C)cc3)cc12,?,0,0,20.6µM,0,0
COc1ccccc1N1CCN(c2ncnc3n[nH]c(Br)c23)CC1,?,-,-,?,0,-
COc1ccc(OC)c(Nc2ncnc3sccc23)c1,0,-,0,?,0,0
COc1ccc(N2CCN(S(=O)(=O)c3ccc4c(c3)NC(=O)C(C)S4)CC2)cc1 (stereo not drawn),?,0,0,?,0,0
Nc1c(Br)c(=O)[nH]c(=O)n1-c1ccc(F)cc1,0,-,0,23.1µM,0,0
